# How the values were obtained:
# Experiment in all cases: yeast three-hybrid, YBZ-1, SC-Leu-His + 0.5 mM 3-AT, 4 days
# Conditions in all cases: tags: N-Gal4 AD-HA kept; label: inside an RPR1-promoter hybrid RNA with tandem MS2 sites; ssRNA
# [1] = biological target: PUM1 PUF domain R7-RHP (Homo sapiens, UniProt Q14671 828-1176, S1079R;N1080H;E1083P)
# Outline: (§1)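 Matching RNA elements and Pumilio-1 PUF domain libraries, randomized at the three base-contacting residues of every repeat, were co-expressed from a centromeric plasmid in strain YBZ-1 (LexA–MS2 coat fusion, HIS3 reporter). The repeat regions were PCR-amplified and Illumina-sequenced from cells grown four days on SC-Leu (input) or SC-Leu-His + 0.5 mM 3-AT (selection). The interaction score is the log change in variant frequency from input to selection. It is computed in log2, with a pseudocount of 1 for absent variants.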
# [2] = biological target: PUM1 PUF domain R7-EPS (Homo sapiens, UniProt Q14671 828-1176, S1079E;N1080P;E1083S)
# Outline: as §1
# [3] = biological target: PUM1 PUF domain R5-FRI (Homo sapiens, UniProt Q14671 828-1176, C1007F;Q1011I)
# Outline: as §1
# [4] = biological target: PUM1 PUF domain R8-RYM (Homo sapiens, UniProt Q14671 828-1176, N1122R;Q1126M)
# Outline: as §1
# [5] = biological target: T1, PUM1 PUF domain R6-AYE (Homo sapiens, UniProt Q14671 828-1176, N1043A;Q1047E)
# T1 sequence: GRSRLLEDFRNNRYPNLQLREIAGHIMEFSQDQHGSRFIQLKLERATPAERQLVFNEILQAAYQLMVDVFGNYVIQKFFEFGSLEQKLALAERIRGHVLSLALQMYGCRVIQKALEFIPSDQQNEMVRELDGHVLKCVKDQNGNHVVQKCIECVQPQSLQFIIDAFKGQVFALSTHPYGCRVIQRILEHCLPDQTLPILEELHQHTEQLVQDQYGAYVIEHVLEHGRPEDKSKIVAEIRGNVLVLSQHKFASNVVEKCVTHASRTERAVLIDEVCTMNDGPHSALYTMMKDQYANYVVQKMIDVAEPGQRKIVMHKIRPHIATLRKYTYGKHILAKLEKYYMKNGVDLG
# Outline: as §1
# [6] = biological target: PUM1 PUF domain R8-NWG (Homo sapiens, UniProt Q14671 828-1176, Y1123W;Q1126G)
# Outline: as §1
# [7] = biological target: PUM1 PUF domain R3-VHP (Homo sapiens, UniProt Q14671 828-1176, C935V;R936H;Q939P)
# Outline: as §1
# [8] = biological target: PUM1 PUF domain R2-LWE (Homo sapiens, UniProt Q14671 828-1176, N899L;Y900W;Q903E)
# Outline: as §1
# [9] = biological target: PUM1 PUF domain R3-SRV (Homo sapiens, UniProt Q14671 828-1176, C935S;Q939V)
# Outline: as §1
# [10] = biological target: PUM1 PUF domain R7-TVR (Homo sapiens, UniProt Q14671 828-1176, S1079T;N1080V;E1083R)
# Outline: as §1
sequence,measurement,setting,value
GGCUAGAACUAGUGGAUCCCCCGGCGCCCGGCGGCUCGAGCCCGGGUAAGUCUAAAUAGUCUGCAUGCCGCCGGGCGCCAUGCCUGCAGGUCGACUCUAGAAAACAUG,binding signal,[1],4.29 log2 enrichment (interaction score)
same,binding signal,[2],1.4 log2 enrichment (interaction score)
GGCUAGAACUAGUGGAUCCCCCGGCGCCCGGCGGCUCGAGCCCGGGUAAGUGUCAAUAGUCUGCAUGCCGCCGGGCGCCAUGCCUGCAGGUCGACUCUAGAAAACAUG,binding signal,[3],2.41 log2 enrichment (interaction score)
GGCUAGAACUAGUGGAUCCCCCGGCGCCCGGCGGCUCGAGCCCGGGUAAGCGUAAAUAGUCUGCAUGCCGCCGGGCGCCAUGCCUGCAGGUCGACUCUAGAAAACAUG,binding signal,[4],4.93 log2 enrichment (interaction score)
GGCUAGAACUAGUGGAUCCCCCGGCGCCCGGCGGCUCGAGCCCGGGUAAGUGGAAAUAGUCUGCAUGCCGCCGGGCGCCAUGCCUGCAGGUCGACUCUAGAAAACAUG,binding signal,[5],3.94 log2 enrichment (interaction score)
GGCUAGAACUAGUGGAUCCCCCGGCGCCCGGCGGCUCGAGCCCGGGUAAGUGUUAAUAGUCUGCAUGCCGCCGGGCGCCAUGCCUGCAGGUCGACUCUAGAAAACAUG,binding signal,[3],1.47 log2 enrichment (interaction score)
GGCUAGAACUAGUGGAUCCCCCGGCGCCCGGCGGCUCGAGCCCGGGUAAGUGUAAAUAGUCUGCAUGCCGCCGGGCGCCAUGCCUGCAGGUCGACUCUAGAAAACAUG,binding signal,[3],1.55 log2 enrichment (interaction score)
same,binding signal,[6],3.93 log2 enrichment (interaction score)
same,binding signal,[7],3.02 log2 enrichment (interaction score)
same,binding signal,[8],4.67 log2 enrichment (interaction score)
same,binding signal,[9],3.25 log2 enrichment (interaction score)
GGCUAGAACUAGUGGAUCCCCCGGCGCCCGGCGGCUCGAGCCCGGGUAAGUGUAAAGAGUCUGCAUGCCGCCGGGCGCCAUGCCUGCAGGUCGACUCUAGAAAACAUG,binding signal,[8],6.63 log2 enrichment (interaction score)
GGCUAGAACUAGUGGAUCCCCCGGCGCCCGGCGGCUCGAGCCCGGGUAAGUUUAAAUAGUCUGCAUGCCGCCGGGCGCCAUGCCUGCAGGUCGACUCUAGAAAACAUG,binding signal,[2],5.7 log2 enrichment (interaction score)
same,binding signal,[10],4.91 log2 enrichment (interaction score)
GGCUAGAACUAGUGGAUCCCCCGGCGCCCGGCGGCUCGAGCCCGGGUAAGUGUAAGUAGUCUGCAUGCCGCCGGGCGCCAUGCCUGCAGGUCGACUCUAGAAAACAUG,binding signal,[9],1.79 log2 enrichment (interaction score)
GGCUAGAACUAGUGGAUCCCCCGGCGCCCGGCGGCUCGAGCCCGGGUAAGUGAAAAUAGUCUGCAUGCCGCCGGGCGCCAUGCCUGCAGGUCGACUCUAGAAAACAUG,binding signal,[5],6.06 log2 enrichment (interaction score)
GGCUAGAACUAGUGGAUCCCCCGGCGCCCGGCGGCUCGAGCCCGGGUAAGUGUAAAAAGUCUGCAUGCCGCCGGGCGCCAUGCCUGCAGGUCGACUCUAGAAAACAUG,binding signal,[8],7.67 log2 enrichment (interaction score)
GGCUAGAACUAGUGGAUCCCCCGGCGCCCGGCGGCUCGAGCCCGGGUAAGUGUAAUUAGUCUGCAUGCCGCCGGGCGCCAUGCCUGCAGGUCGACUCUAGAAAACAUG,binding signal,[9],2.15 log2 enrichment (interaction score)

# — article PMC8384837, “Expanding the binding specificity for RNA recognition by a PUF domain”
